These results are taken from PubChem BioAssay AID686978 (National Center for Advancing Translational Sciences (NCATS), 2013).

Each structure is given as a SMILES string. Out of some 420,000 compounds screened, about 64,000 (15%) were called active. Not shown: some 27% with an inconclusive outcome. Only a sample is shown. Unmarked numbers belong to inactive results. Calls follow the shape of the dose curve; as a rule, active = well fitted inhibition curve with a large enough effect; inconclusive = small, poorly fitted or top-dose-only effect; inactive = flat fitted curve, though single readings scatter.
% is scaled to controls: 0 for no effect and ±100 for the full control effect; potency is read from the fitted curve at half-maximal effect.

The assay can be described thus: qHTS for Inhibitors of human tyrosyl-DNA phosphodiesterase 1 (TDP1): qHTS in cells in absence of CPT. Also: nearly all actives have a fitted effect of over 55% in size. To be noted: DT40 Tdp1-/- hTDP1 cells, no CPT, ATP luminescence, 48 h; activity change, negative = growth inhibition: at 46.2 µM (top of the series). A digest of the protocol:
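Chicken DT40 Tdp1-/- cells complemented with human TDP1, screened without camptothecin (DMSO vehicle only), 400 cells/well. Compounds pin-transferred, cells incubated at 37 °C for at least 48 hr. Growth read as ATP-dependent luminescence (CellTiter-Glo, 30 min at RT).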
(In general: qHTS replaces the single test concentration by a dilution series.)
Turning to `COCCCNc1nc2c(-c3cccc(C(F)(F)F)c3)nnn2c2ccccc12`, the “activity change, negative = growth inhibition” value is -25.1%. Turning to `CCOC(=O)c1nnn2c1nc(N1CCN(c3ccccc3)CC1)c1ccccc12`, the Potency was 14.6 µM (active).

Take `CCOC(=O)CSc1nnc(CNc2nc(-c3ccccc3)cs2)n1C`: the “activity change, negative = growth inhibition” value is -0.54%. Still for that read-out and setting: the result for `CCCCN1CC(CO)Oc2cccc(F)c2S1(=O)=O` (stereo unspecified) reads -19.8%. Turning to `CN1OC[C@@H]2CN(C(=O)c3cccc4ccccc34)[C@H](c3ccc(N4CCCCC4)cc3)C[C@@H]21`, the “activity change, negative = growth inhibition” value was 0.0679%. The same measure, in the same setting: under `COc1ccccc1C(=O)NCCC(=O)N(C)Cc1cccnc1` stands 10%. For the compound `Cc1cccc(NC(=O)CSC(N)=O)c1C`, the Potency was 18.4 µM (active).

For `COc1ccc([N+](=O)[O-])cc1NC(=O)c1ccc(N(Cc2ccccc2C)S(C)(=O)=O)cc1`, the “activity change, negative = growth inhibition” value was -29.8%. Still for that read-out and setting: under `O=S(=O)(c1cc(Cl)ccc1Cl)N1CCN(Cc2ccco2)CC1` stands -8.69%; under `O=C(Nc1ccc(-n2ccnc2P(=O)(O)c2ccccc2)cc1)c1ccccc1Br`, -25.4%. As to `O=c1cc(-c2ccccc2)n2c(SCc3ccccc3)nnc2[nH]1`, the “activity change, negative = growth inhibition” value is 1.75%. On the same count and under the same terms, under `COc1ccc(C(=O)N2CCC[C@@]3(CCN(C(=O)NC(C)C)C3)C2)cc1` stands -2.74%. With `Cc1ccccc1-c1ccc(Nc2ccc(C(=O)N3CCOCC3)cc2)nn1`, the “activity change, negative = growth inhibition” value was -17.6%. Regarding `CC(=O)Cn1cnc2c(cnn2-c2ccccc2)c1=O`, the “activity change, negative = growth inhibition” value was 1.02%. On the same count and under the same terms, under `Cc1nc(-c2ccc([N+](=O)[O-])cc2)c(-c2ccccc2)o1` stands -27.8%; under `O=c1c2ccccc2ncn1/N=C/c1ccccc1`, -4.26%; under `Cc1ccc(N2CC(C(=O)Nc3ccc(N(C)C)cc3)CC2=O)cc1Cl` (stereo unspecified), -9.28%. Regarding `CSc1nc(-c2ccccc2Cl)nc2c1Cc1c(CO)cnc(C)c1O2`, the Potency was 18.4 µM (active).

As to `CNC(=O)n1ccc(C(=O)N2CCCCC2)n1`, the “activity change, negative = growth inhibition” value was -13.1%. Same read-out and setting: the result for `Cc1cccc(NS(=O)(=O)c2ccc([N+](=O)[O-])cc2)n1` reads -3.46%. Still for that read-out and setting: under `CCOC(=O)c1c(NC(=S)Nc2ccccc2C)sc2c1CCC2` stands -3.31%; under `O=C(COc1ccc(Cl)cc1)NCCSc1ccccc1`, -24.2%; under `CCN(CC)c1nc(-c2ccccc2)cc(C(F)(F)F)c1C#N`, -7.9%. `O=C(COC(=O)c1ccc(F)cc1)Nc1ccc2c(c1)OCO2`: the “activity change, negative = growth inhibition” value is -23.8%. Take `CCc1ccccc1NC(=O)CN(C)C(=O)c1cc(C2CC2)nn1-c1ccccc1`: the “activity change, negative = growth inhibition” value was -15.7%.

Consider `COc1ccccc1N1CCN(c2ncnc3onc(-c4ccc(F)cc4)c23)CC1`, for which the Potency is 18.4 µM (active). On to `CCc1ccc([C@@H]2CC(=O)[C@@H]3CN(S(=O)(=O)c4ccc(C)cc4)[C@H](c4ccc(Cl)cc4)C[C@@H]3N2S(=O)(=O)c2ccc(C)cc2)cc1`, for which the “activity change, negative = growth inhibition” value was 8.29%. Still for that read-out and setting: under `COc1ccc(NC(=O)CCCC2CCCCC2)c(OC)c1` stands -16.4%. With `c1cc(-c2nn[nH]n2)ccc1CN1CCCCC1`, the “activity change, negative = growth inhibition” value was -14.8%.

In the case of `CC(C)CCNc1nc(N2CCCC2)c2c(c1C#N)CCN(C)C2`, the Potency was 23.1 µM (active). `Cc1ccc(C)c2[nH]c(=O)c(CCNC(=O)c3cccs3)cc12`: the “activity change, negative = growth inhibition” value is -24.4%. Still for that read-out and setting: under `Cc1cccc(C(=O)OCC(=O)Nc2sc3c(c2C#N)CCC3)c1` stands -22.6%; under `CCCCNC(=O)N1CCN(S(C)(=O)=O)CC1`, -8.63%. As for `N#CCCCn1c(O)c(N=NC(=O)C(O)c2ccccc2)c2ccccc21` (stereo unspecified), the “activity change, negative = growth inhibition” value was 13.4%. Still for that read-out and setting: the result for `COc1ccccc1C(=O)N[C@@H]1c2ccccc2C2(CCN(C(=O)c3csnn3)CC2)[C@H]1OC` reads -9.12%. `O=C(NCC(c1cccnc1)N1CCc2ccccc21)c1cccc(C(F)(F)F)c1` (stereo unspecified): the Potency was 14.6 µM (active). With `CCN(CC)c1cc(NC2CCCCC2)c2c3c(onc13)-c1ccccc1C2=O`, the Potency is 18.4 µM (active). As to `CN(C)C(=O)CCc1ccc2c3c([nH]c2c1)[C@]1(CCc2ccccc2)[C@@H](C(=O)N2CCCCC2)C[C@H](CC(=O)NCCC2=CCCCC2)C(=O)N1CC3`, the Potency was 9.2 µM (active).

As for `COCCCNC(=O)C1CC(=O)N(c2ccc(C)cc2)C1` (stereo unspecified), the “activity change, negative = growth inhibition” value is -14.8%. For `O=C(CCS(=O)(=O)Cc1ccccc1F)NCCCN1CCCCC1`, the “activity change, negative = growth inhibition” value is -11.3%.

For the compound `CCOC(=O)NC(C(F)(F)F)(C(F)(F)F)P(=O)(c1ccccc1)c1ccccc1`, the “activity change, negative = growth inhibition” value was -26.8%. Turning to `CCCCn1c(N)c(N(CC)C(=O)c2ccccc2C(F)(F)F)c(=O)[nH]c1=O`, the “activity change, negative = growth inhibition” value is 3.68%. Same read-out and setting: the result for `Cc1ccccc1NC(=O)Cc1nc(COC(=O)c2cccnc2Cl)cs1` reads -10.3%; that for `CCC(=O)c1ccc(OCC(=O)OCC(=O)NC2CCCCCC2)cc1`, -17%. Still for that read-out and setting: the result for `Cc1ccc(NC(=O)Cc2nc(COC(=O)C(C)NS(=O)(=O)c3ccc(C)cc3)cs2)cc1` (stereo unspecified) reads -26.5%. On the same count and under the same terms, the result for `CN(C)/C=C(\C#N)C(=O)c1cccnc1Oc1cccc(F)c1` reads -13.7%; that for `C=CCCN(Cc1ccccc1)S(=O)(=O)c1ccccc1Br`, -24.9%. In the case of `O=c1c2c3c(sc2n(CCN2CCCC2)c(=O)n1Cc1ccccc1)CCCCC3`, the Potency was 11.6 µM (active). For `CC(=O)Nc1ccc(-c2csc(NC(=O)Nc3ccccc3)n2)cc1`, the Potency was 1.16 µM (active).

Consider `CN(C)CCOc1ccc(Cl)cc1C(C)(C)C`, for which the “activity change, negative = growth inhibition” value is -29%. The same measure, in the same setting: under `COC(=O)c1ccc(C(=O)OC)c(NC(=S)N2CCN(c3ccc(F)cc3)CC2)c1` stands -22.4%.
